Test systems include NCI-H23 lung; NCI-H226 lung; NCI-H322M lung; HOP-62 NSCLC; NCI-H460 lung; HOP-92 NSCLC; NCI-H522 lung; A549/ATCC NSCLC; 786-0 renal; COLO 205 colon; DU-145 prostate; K-562 leukemia; MALME-3M melanoma; MDA-MB-231 breast; RXF 393 renal; SF-268 CNS; SF-295 CNS; SF-539 CNS; UACC-257 melanoma; M14 melanoma.
Holding throughout (test): NCI-60 one-dose screen, 48 h (100 = growth as untreated, 0 = no growth, -100 = all killed)
Common to all, as to conditions: 10 µM unless noted

Compounds without any hit were thinned out: in the full panel of roughly 83,000, 20% have a hit.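 Treatment: one concentration, 48 hours, 96-well format. Scoring: percent growth, with anything below 10 considered active.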 Values without a mark were called inactive. Active and inactive are the calls of the source.

For the compound `O=C(Nc1nccs1)c1noc2ccccc12`, the growth is 91.9% in the experiment on NCI-H23 lung; 92.7% with NCI-H226 lung; 92% with NCI-H322M lung; 86.8% with HOP-62 NSCLC; 96.6% in the experiment on NCI-H460 lung; 76.2% with HOP-92 NSCLC. Further, the growth was 86.6% in the experiment on NCI-H522 lung; 95.7% with A549/ATCC NSCLC; 95.7% in the experiment on 786-0 renal; 104% in the experiment with COLO 205 colon; 107% with DU-145 prostate; 87.7% in the experiment on K-562 leukemia. Further, the growth with MALME-3M melanoma is 96.8%; in the experiment with MDA-MB-231 breast, 91.3%; in the experiment on RXF 393 renal it was 110%; in the experiment on SF-268 CNS it was 103%; with SF-295 CNS, 101%; in the experiment on SF-539 CNS, 95.6%. Moreover, the figures for the growth in the experiment with UACC-257 melanoma and in the experiment on M14 melanoma were 90.6% and 96%, respectively.

Consider `Cn1nc(C(F)(F)F)c(-c2cc(C(F)(F)F)cc(C(F)(F)F)c2)c1-c1ccc(OCc2ccc(Cl)cc2)cc1O`, for which the growth with NCI-H23 lung is 0.56% (active); in the experiment on NCI-H226 lung, 13.9%; in the experiment on NCI-H322M lung, 5.67% (active); with HOP-62 NSCLC, -9.87% (active); in the experiment with NCI-H460 lung it was -10.4% (active); in the experiment with HOP-92 NSCLC, -20.1% (active). In addition, the growth is -9.19% (active) with NCI-H522 lung; 10.5% in the experiment with A549/ATCC NSCLC; 2.41% (active) with 786-0 renal; -90.7% (active) in the experiment on COLO 205 colon; 20.6% in the experiment with DU-145 prostate; 1.63% (active) in the experiment with K-562 leukemia. Besides, the growth was -15.9% (active) in the experiment with MALME-3M melanoma; -31.5% (active) with MDA-MB-231 breast; -14.5% (active) in the experiment on RXF 393 renal; 16.6% with SF-268 CNS; -22.6% (active) in the experiment with SF-295 CNS; 2.13% (active) with SF-539 CNS. Besides, the growth in the experiment on UACC-257 melanoma is -7.16% (active); in the experiment with M14 melanoma, 6.3% (active).

Regarding `O=C1CC(c2ccc(O)c(O)c2)Oc2cc(O)c([C@@H]3O[C@H](CO)[C@@H](O)[C@H](O)[C@H]3O)c(O)c21` (stereo not given in full), the growth in the experiment with NCI-H23 lung was 106%; in the experiment on NCI-H226 lung, 98.9%; in the experiment on NCI-H322M lung, 113%; in the experiment with HOP-62 NSCLC it was 105%; in the experiment with NCI-H460 lung, 99.1%; with HOP-92 NSCLC it was 113%. In addition, the growth was 100% in the experiment with NCI-H522 lung; 94.8% in the experiment on A549/ATCC NSCLC; 99.5% in the experiment with 786-0 renal; 108% in the experiment on COLO 205 colon; 105% in the experiment on DU-145 prostate; 96.8% with K-562 leukemia. The growth in the experiment with MALME-3M melanoma was 110%; in the experiment with MDA-MB-231 breast, 101%; in the experiment with RXF 393 renal, 103%; in the experiment on SF-268 CNS, 102%; with SF-295 CNS it was 103%; in the experiment with SF-539 CNS it was 100%. Besides, the growth in the experiment with UACC-257 melanoma is 106%; in the experiment with M14 melanoma it was 102%.

In the case of `C#C[C@@]1(O)[C@@H](CO)O[C@@H](n2cc(Cl)c3c(N)ccnc32)[C@@H]1O`, the growth in the experiment with NCI-H23 lung is 71.9%; with NCI-H226 lung it was 96.7%; in the experiment with NCI-H322M lung, 74.6%; in the experiment with HOP-62 NSCLC, 120%; in the experiment with NCI-H460 lung it was 25.1%; in the experiment on HOP-92 NSCLC, 48.2%. Besides, the growth in the experiment with NCI-H522 lung was 75.1%; in the experiment on A549/ATCC NSCLC, 67%; in the experiment with 786-0 renal, 81.2%; in the experiment on COLO 205 colon, 63.4%; in the experiment on DU-145 prostate, 56.1%; in the experiment on K-562 leukemia it was 42.8%. Also, the growth with MALME-3M melanoma was 82.3%; in the experiment with MDA-MB-231 breast, 57.4%; with RXF 393 renal it was 106%; in the experiment on SF-268 CNS, 87.4%; in the experiment on SF-295 CNS, 81.9%; in the experiment with SF-539 CNS, 89.3%. The figures for the growth in the experiment with UACC-257 melanoma and in the experiment on M14 melanoma were 89.2% and 85.3%, respectively.

Take `O=C(Nc1cc(=O)[nH]c(=O)[nH]1)C(Cl)Cl`: the growth in the experiment on NCI-H23 lung is 107%; in the experiment on NCI-H226 lung, 102%; with NCI-H322M lung it was 95.5%; with HOP-62 NSCLC, 106%; in the experiment on NCI-H460 lung, 109%; in the experiment with HOP-92 NSCLC, 98.8%. Besides, the growth with NCI-H522 lung was 90.3%; in the experiment on A549/ATCC NSCLC it was 97.4%; with 786-0 renal it was 107%; with COLO 205 colon, 122%; in the experiment with DU-145 prostate, 113%; with K-562 leukemia it was 99.2%. The growth in the experiment on MALME-3M melanoma is 96.7%; in the experiment with MDA-MB-231 breast, 102%; in the experiment on RXF 393 renal, 106%; in the experiment on SF-268 CNS it was 99.9%; in the experiment with SF-295 CNS it was 105%; with SF-539 CNS, 106%. Moreover, the values for the growth with UACC-257 melanoma and in the experiment with M14 melanoma were 96.5% and 106%, respectively.

Take `C=C1C(=O)O[C@H]2[C@H]1CC/C(COC(=O)c1cn(C)c3ccccc13)=C\CC[C@@]1(C)O[C@@H]21`: the growth in the experiment on NCI-H23 lung is 22.5%; in the experiment with NCI-H226 lung it was -36.5% (active); in the experiment on NCI-H322M lung, 85.2%; in the experiment on HOP-62 NSCLC it was 32.4%; in the experiment with NCI-H460 lung, 39.7%; with HOP-92 NSCLC it was -57.9% (active). In addition, the growth in the experiment with NCI-H522 lung is -85.1% (active); in the experiment on A549/ATCC NSCLC it was 51.4%; in the experiment with 786-0 renal, -63% (active); in the experiment with COLO 205 colon, -80.4% (active); with DU-145 prostate it was -72.4% (active); in the experiment on K-562 leukemia it was 0.396% (active). For the same compound, the growth with MALME-3M melanoma is -60.3% (active); in the experiment on MDA-MB-231 breast it was -49% (active); with RXF 393 renal, -87.8% (active); with SF-268 CNS, -8.89% (active); in the experiment with SF-295 CNS, 63.8%; in the experiment on SF-539 CNS, -58% (active). Besides, the results for the growth in the experiment on UACC-257 melanoma and in the experiment on M14 melanoma were -56% (active) and -36.8% (active), respectively.

`COc1cc(C)ccc1Oc1nc(Nc2ccc(N3CCOCC3)cc2)ncc1N=Cc1cc(C(F)(F)F)cc(C(F)(F)F)c1`: the growth in the experiment on NCI-H23 lung was 70.4%; in the experiment with NCI-H226 lung, 55.4%; in the experiment with NCI-H322M lung it was 79.7%; in the experiment with HOP-62 NSCLC, 61.1%; with NCI-H460 lung, 44.6%; in the experiment with HOP-92 NSCLC, 67.8%. For the same compound, the growth in the experiment on NCI-H522 lung is 27.3%; in the experiment with A549/ATCC NSCLC, 70%; in the experiment with 786-0 renal, 76.6%; with COLO 205 colon, 68.3%; in the experiment on DU-145 prostate, 83.7%; with K-562 leukemia, 37.7%. For the same compound, the growth in the experiment with MALME-3M melanoma was 91.7%; with MDA-MB-231 breast, 82.9%; with RXF 393 renal, 38.4%; with SF-268 CNS, 69%; in the experiment on SF-295 CNS it was 75.8%; with SF-539 CNS it was 73.8%. Moreover, the growth with UACC-257 melanoma was 79.2%; in the experiment on M14 melanoma, 77.7%.

For the compound `C=C1C(=O)O[C@H]2[C@H]1CCC(/C=N/c1ncc(Br)cc1N)=C\CC[C@@]1(C)O[C@@H]21`, the growth with NCI-H23 lung was 49.2%; in the experiment on NCI-H226 lung, 51.9%; in the experiment on NCI-H322M lung it was 85.3%; in the experiment with HOP-62 NSCLC, 67.3%; with NCI-H460 lung it was 58.3%; in the experiment on HOP-92 NSCLC, -15.2% (active). In addition, the growth in the experiment on NCI-H522 lung was -51.7% (active); with A549/ATCC NSCLC, 57.4%; in the experiment with 786-0 renal, -13.9% (active); in the experiment with COLO 205 colon, -60% (active); with DU-145 prostate, 15.5%; with K-562 leukemia it was 2.64% (active). For the same compound, the growth is -9.18% (active) in the experiment on MALME-3M melanoma; -15.5% (active) with MDA-MB-231 breast; -79.3% (active) in the experiment on RXF 393 renal; 52.5% in the experiment on SF-268 CNS; 70.3% in the experiment with SF-295 CNS; 25.8% in the experiment on SF-539 CNS. Moreover, the growth is 22% in the experiment on UACC-257 melanoma and -12.4% (active) in the experiment on M14 melanoma.
